In PubChem BioAssay:
Unmarked numbers belong to inactive results. How the calls were made is not given here.

These compounds were tested against Pantothenate synthetase (Mycobacterium tuberculosis (strain ATCC 25618 / H37Rv)) (UniProt P9WIL5) (assay: Coupled enzyme confirmation of inhibitors against recombinant Mtb PanC (AID 375;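 further: 0% = full reaction with vehicle and 100% = no enzyme background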)). Details: coupled enzyme assay; at 10 µM, active compounds read high.
Pantothenate synthetase (Mycobacterium tuberculosis (strain ATCC 25618 / H37Rv)), sequence (P9WIL5 whole entry, looked up): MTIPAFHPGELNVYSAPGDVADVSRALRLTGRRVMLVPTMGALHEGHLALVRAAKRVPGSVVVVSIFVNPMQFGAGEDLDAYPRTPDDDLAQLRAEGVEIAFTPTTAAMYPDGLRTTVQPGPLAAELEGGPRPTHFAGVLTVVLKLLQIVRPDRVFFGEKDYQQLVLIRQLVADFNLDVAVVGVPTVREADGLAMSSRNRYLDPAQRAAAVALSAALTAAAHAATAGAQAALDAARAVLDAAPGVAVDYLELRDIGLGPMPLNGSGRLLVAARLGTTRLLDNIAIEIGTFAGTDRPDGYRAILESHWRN

| SMILES | inhibition |
| --- | --- |
| O=C(c1cnc2n(c1=O)CCS2)N1CCc2ccccc21 | 2% |
| COc1ccc(C(=O)N2CCN(c3nc4cc(C)ccc4cc3C#N)CC2)c(OC)c1 | 0% |
| CCC(OC(=O)c1cccs1)C(=O)NCc1ccco1 (configuration not stated) | 0% |
| CCOCC(O)CS(=O)Cc1ccccc1 (configuration not stated) | 0% |
| C/C=C/COC(=O)c1[nH]c2c(c1C)C(=O)CC(c1ccc(N(C)C)cc1)C2 (configuration not stated) | 1% |
| CC(C)CC(c1nnnn1C(C)(C)C)N1CCN(C2CCCC2)CC1 (configuration not stated) | 0% |
| N#CC1=C(N)C(C#N)(C#N)[C@H](c2ccsc2)[C@H]2COCC=C12 | 0% |
| Cc1ccc(N(C(C)C(=O)Nc2ccc(S(=O)(=O)N3CCOCC3)cc2)S(C)(=O)=O)cc1 (configuration not stated) | 0% |
| COc1cccc(C(=O)Nc2ccc(NC(=O)C(C)(C)C)cn2)c1 | 0% |
| COc1ccccc1-c1noc(-c2ccco2)n1 | 6% |
| CON(C)c1nc(Oc2ccc(=O)[nH]n2)nc(N(C)C)n1 | 1% |
| O=C1CCCC2=C1C(c1ccsc1)CC(=O)N2c1ccccc1 (configuration not stated) | 0% |
| CCCS(=O)(=O)N1CCCC(C(=O)NC(C)c2ccc3c(c2)OCCO3)C1 (configuration not stated) | 3% |
| O=C1N2c3ccccc3CCc3cccc(c32)C1(O)C(F)(F)F (configuration not stated) | 0% |
| COCCOC(=O)c1[nH]c2c(c1C)C(=O)CC(c1ccco1)C2 (configuration not stated) | 3% |
| O=C(CSC1=NC(=O)C(Cc2ccccc2)C(=O)N1)NC1CCCCC1 (configuration not stated) | 0% |
| CC1Cc2ccccc2N1Cc1cc(=O)n2ccsc2n1 (configuration not stated) | 0% |
